# This excerpt belongs to a sample that is enriched for hits.
# GIRK2 activator: GIRK2 channel activators by thallium flux; P48051; activation (% efficacy), % for hits at 37.5 µM; HEK293 GIRK2/NPY4 cells, thallium flux fluorescence; 34,000 tested, under 10 active;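 active = primary screen hit, no activity in plain HEK293 cells, and in GIRK2-only cells above 5% efficacy rising with concentration; inactive = the rest, including fluorescent compounds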;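 also: efficacy is normalized control-subtracted fluorescence 15 s after thallium addition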
# GluA2 TARP mod: GluA2-stargazin AMPA receptor complex modulation; O88602+P19491; HEK293 GluA2+stargazin, membrane potential dye (FDSS), glutamate EC50; hits were called plate by plate, in both directions; calls only at 30 µM; 3.5% of 40,000 active;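 active = any of four per-well response measures lying three or more SD from its plate-wide compound average, in either direction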
# Target sequence (O88602 whole entry, looked up): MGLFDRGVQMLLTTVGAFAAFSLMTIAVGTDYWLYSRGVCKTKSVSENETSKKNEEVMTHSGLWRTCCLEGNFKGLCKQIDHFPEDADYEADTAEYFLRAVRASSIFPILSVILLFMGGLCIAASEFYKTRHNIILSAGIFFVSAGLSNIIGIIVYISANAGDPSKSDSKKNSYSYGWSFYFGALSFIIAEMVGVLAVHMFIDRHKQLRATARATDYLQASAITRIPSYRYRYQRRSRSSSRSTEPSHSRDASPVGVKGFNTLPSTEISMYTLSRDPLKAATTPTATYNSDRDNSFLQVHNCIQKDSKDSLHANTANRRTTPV
# Target sequence (P19491 whole entry, looked up): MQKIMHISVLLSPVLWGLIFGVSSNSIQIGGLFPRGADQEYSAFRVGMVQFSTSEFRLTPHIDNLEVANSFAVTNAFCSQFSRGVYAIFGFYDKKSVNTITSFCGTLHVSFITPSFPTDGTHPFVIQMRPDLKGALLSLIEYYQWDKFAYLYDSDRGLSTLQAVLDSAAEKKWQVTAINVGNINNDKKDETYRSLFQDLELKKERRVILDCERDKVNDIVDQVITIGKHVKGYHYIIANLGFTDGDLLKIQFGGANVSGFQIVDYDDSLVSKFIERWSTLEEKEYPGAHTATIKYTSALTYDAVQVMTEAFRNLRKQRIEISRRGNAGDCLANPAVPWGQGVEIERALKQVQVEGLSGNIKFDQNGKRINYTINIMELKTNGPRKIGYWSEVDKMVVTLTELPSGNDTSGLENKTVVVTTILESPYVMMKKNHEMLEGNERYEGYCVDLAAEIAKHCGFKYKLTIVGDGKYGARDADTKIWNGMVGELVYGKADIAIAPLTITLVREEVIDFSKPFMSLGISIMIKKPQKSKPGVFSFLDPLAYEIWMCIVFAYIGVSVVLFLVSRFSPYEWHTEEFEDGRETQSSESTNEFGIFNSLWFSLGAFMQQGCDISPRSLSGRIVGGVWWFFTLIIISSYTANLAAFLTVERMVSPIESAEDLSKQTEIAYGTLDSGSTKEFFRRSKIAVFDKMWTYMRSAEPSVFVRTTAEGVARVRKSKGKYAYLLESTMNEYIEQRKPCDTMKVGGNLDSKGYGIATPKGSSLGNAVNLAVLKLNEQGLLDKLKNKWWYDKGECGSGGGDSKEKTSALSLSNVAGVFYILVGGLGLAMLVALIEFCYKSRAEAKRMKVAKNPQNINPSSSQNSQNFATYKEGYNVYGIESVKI
# * hit, by the source's call; i = inactive; . = no result given; + = active, no number; ! = a repeat was not active.
SMILES,GIRK2 activator,GluA2 TARP mod
O=C(CN1C(=O)c2ccccc2S1(=O)=O)Nc1ncc([N+](=O)[O-])s1,i,i
CC(=O)N1CCc2ccc(NC(=O)c3ccno3)cc21,i,+
CSc1ccccc1NC(=O)c1cc2n(n1)C(C(F)(F)F)CC(c1ccco1)N2 (stereo not given),.,i
CCOC(=O)C1CCCN(CC(O)COc2ccc3ccccc3c2)C1 (stereo not given),i,i
CN(C1CCCC1)S(=O)(=O)c1ccc(C(=O)Nc2nc3cc4c(cc3s2)OCO4)cc1,.,i
Cc1ccc(N2CCCS2(=O)=O)cc1NC(=O)Nc1ccc(Cl)c(Cl)c1,i,i
CCCn1cc(C(=O)Nc2ccc(Br)c(C)c2)c(=O)c2ccc(C)nc21,.,i
Cn1c(C(F)(F)F)nn(CCNC(=O)C2(c3ccc(Cl)cc3)CCCC2)c1=O,i,i
O=[N+]([O-])c1ccccc1S(=O)(=O)NCC1COC2(CCCCC2)O1 (stereo not given),i,i
CN1C(=O)NC2(CCN(C(=O)c3ccc(F)cc3Cl)CC2)C1=O,i,i
Cc1ccc(-n2ncc3c(=O)n(CC(=O)N4CCCC4)cnc32)cc1C,.,i
O=S(=O)(NCC1COC2(CCCCC2)O1)c1cccc2ccccc12 (stereo not given),.,+
Cc1csc(NC(=O)c2ccc(S(=O)(=O)Nc3ccc(OC(F)(F)F)cc3)o2)n1,i,+
COc1ccc(-c2noc(CSc3nc4ccccc4c(=O)n3Cc3ccco3)n2)cc1OC,.,+
CC(=O)N1CCN(c2nnc(SCC(=O)Nc3cc(C)on3)s2)CC1,i,i
CCOc1ccccc1NC(=O)CCN1C(=O)c2ccccc2S1(=O)=O,i,i
CCOC(=O)CCC(=O)Nc1ccc2c(c1)CN(C(=O)c1cccs1)CC2,i,i
CC(C)N(C(=O)C(=O)c1c[nH]c2ccccc12)C(C)C,.,i
COc1ccc(CCC(=O)NCc2ccsc2)cc1,i,i
O=C(Cc1cccs1)N1CCN(c2cc(N3CCCC3)ncn2)CC1,i,+
CNC(=O)c1cccc(-c2noc(C3CN(C(=O)Cc4ccc(F)cc4)C3)n2)c1,i,.
Cc1ccc2nc(NC(=O)c3ccc(=O)n(Cc4cccc(F)c4)n3)sc2c1,i,i
COCCn1c(=NC(=O)CS(=O)(=O)c2ccc(OC)cc2)sc2cc(F)cc(F)c21,i,i
Cn1c(=O)c2cc(C(=O)NCC3CCCO3)sc2n(C)c1=O (stereo not given),i,i
COc1ccc(OC)c(S(=O)(=O)NCC2(c3ccc(F)cc3)CC2)c1,.,i
SMILES,GIRK2 activator,GluA2 TARP mod
Cc1cccc(NC(=O)CC2SC(=O)N(CC(=O)c3ccccc3)C2=O)c1 (stereo not given),i,+!
Cc1ccc([N+](=O)[O-])cc1NC(=O)c1ccc(C(C)(C)C)cc1,i,+
O=C(NCCn1ncc2c(N3CCN(c4ccccc4)CC3)ncnc21)c1cnccn1,.,i
COc1cc(S(=O)(=O)Nc2ccc(-c3cn4cccc(C)c4n3)cc2)c(OC)cc1C,.,+
O=C(Cc1ccc(Cl)cc1)Nc1cccc(N2CCCS2(=O)=O)c1,.,i
COc1ccc(NS(=O)(=O)c2ccc3c(c2)CCCC3)cc1N1CCCCC1=O,i,i
Cc1nc(Sc2nc(C)nc3sc4c(c23)CCC4)c2c3c(sc2n1)CCC3,.,i
COc1cc(C(=O)Nc2nnc(-c3cc(C)n(C)n3)o2)cc(OC)c1OC,i,+
CN1CCN(c2nc3c(c(=O)[nH]c(=O)n3C)n2CC(=O)c2ccc([N+](=O)[O-])cc2)CC1,.,+
CCOC(=O)c1sc2cccc(F)c2c1S(=O)(=O)Nc1ccc(OC)c(Cl)c1,.,i
O=C(Cn1nc(S(=O)(=O)c2ccccc2)ccc1=O)Nc1ccccc1F,i,i
c1ccc(CC2CN(C3CC3)CCN2)cc1 (stereo not given),i,i
CCN(CC)C(=O)Oc1ccc2c(=O)c(-c3ccc(OC)c(OC)c3)c(C)oc2c1,i,+
Cc1ccccc1-n1nc2c(c1NC(=O)C(=O)NCCC1=CCCCC1)CS(=O)(=O)C2,i,i
Cn1c(=O)c2c(nc(CN3CCN(c4ccc(F)cc4)CC3)n2CC(=O)C(C)(C)C)n(C)c1=O,i,i
COc1ccc(NC(=O)CCCOc2ccc(C)cc2C)c(OC)c1,i,i
O=C(CCc1ccccc1)NCC1CCN(Cc2ccco2)CC1,i,.
COc1ccc(C)cc1NC(=O)CC1COc2ccccc2O1 (stereo not given),.,i
Cc1nc(NC(=O)c2ccc(S(=O)(=O)N(C)Cc3ccccc3)cc2)sc1C,i,i
COc1ccc(Cc2nc3ccccc3n2CC(=O)N2CCCCCC2)cc1OC,i,i
CN(Cc1nc2ccccc2n1Cc1cccc(Cl)c1)C(=O)c1ccco1,i,.

# High-throughput results from PubChem.
